# Laboratory results from PubChem BioAssay AID1376 (SRMLSC, 2008).
# Several values for one entry are separate records, joined by “and”; a condition that tells them apart may be missing. Equal entries are not always repeated. In all, about 220,000 compounds went through this assay and about 530 (0.24%) were called active. Rule as the data show it: active = inhibition above about 13%; inconclusive = no clear call, values can overlap the other calls; inactive = below that. The full list was thinned out, with actives kept by preference. Results with a measured potency or affinity are listed apart.
# Biological target: Bifunctional protein GlmU (Mycobacterium tuberculosis (strain ATCC 25618 / H37Rv)) (UniProt P9WMN3)
# Test: inhibition of mycobacterial GlmU enzyme – biochemical, glucosamine-1-phosphate acetyltransferase (AID 1376);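 also: 0% = complete reaction with vehicle and 100% = reaction without substrate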
# Conditions: M. tuberculosis GlmU acetyltransferase enzyme assay; active compounds read high;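 tested at 30 µM in the primary screen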
# Sequence of Bifunctional protein GlmU (Mycobacterium tuberculosis (strain ATCC 25618 / H37Rv)) (P9WMN3 whole entry, looked up): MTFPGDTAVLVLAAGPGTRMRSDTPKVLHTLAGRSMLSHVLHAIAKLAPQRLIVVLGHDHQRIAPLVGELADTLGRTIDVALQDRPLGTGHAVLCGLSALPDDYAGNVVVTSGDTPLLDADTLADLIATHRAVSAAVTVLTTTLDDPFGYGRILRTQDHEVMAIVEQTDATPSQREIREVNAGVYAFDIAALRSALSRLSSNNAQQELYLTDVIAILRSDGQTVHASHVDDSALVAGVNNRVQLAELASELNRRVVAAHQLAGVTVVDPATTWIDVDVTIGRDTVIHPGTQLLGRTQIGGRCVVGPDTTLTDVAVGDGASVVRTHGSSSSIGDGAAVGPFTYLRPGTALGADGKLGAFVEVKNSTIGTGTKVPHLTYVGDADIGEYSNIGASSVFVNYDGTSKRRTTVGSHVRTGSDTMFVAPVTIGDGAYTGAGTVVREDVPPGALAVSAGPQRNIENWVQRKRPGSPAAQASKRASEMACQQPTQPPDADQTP
row,Structure (SMILES),inhibition
1,CC(=O)NC1(C(F)(F)F)C(=O)Nc2c1c(=O)[nH]c(=O)n2CCc1ccccc1 (stereo not given),1.88% (inactive)
2,Cc1cc(NC(=O)CSC2=Nc3ccccc3C3=NC(Cc4ccccc4)C(=O)N23)n[nH]1 (stereo not given),-1.18% (inactive)
3,O=C(O)c1cccc2c1NC(c1cccc([N+](=O)[O-])c1)C1CC(Sc3ccccc3[N+](=O)[O-])C(Cl)C21 (stereo not given),7.9% (inactive)
4,Cc1nn(-c2ccccc2)c(Cl)c1/C=N/Nc1ccc(Cl)c(C(=O)O)c1,-0.65% (inactive)
5,C=C(C)CNC(=S)N/N=C/c1ccc([N+](=O)[O-])cc1,3.43% (inactive)
6,Cc1ccccc1C(=O)NNC(=S)NC(=O)c1cccnc1,4.43% (inactive)
7,CN(Cc1c(O)ccc2c1oc(=O)c1ccccc12)C1CCCCC1,14% (active)
8,Cc1c(N=Nc2c(-c3ccc([N+](=O)[O-])cc3)[nH]n(C(N)=S)c2=O)cccc1[N+](=O)[O-],14.5% (active)
9,Cc1cc2nc(-c3ccc(SCc4ccc(C(=O)O)cc4)nc3)[nH]c2cc1C,13.2% (active)
10,Cn1cnnc1SCc1cccc(Br)c1,2.34% (inactive)
11,CCOc1ccc(NC(=O)Nc2cc(C(C)C)ccc2C)cc1,14.6% (active)
12,S=c1nc(C2CCCCC2)[nH]c2ccccc12,-2.69% (inactive)
13,Cc1ccccc1NS(=O)(=O)c1ccc2[nH]cc(C(=O)N(C)Cc3ccco3)c(=O)c2c1,29.4% (active)
14,COc1ccc(-c2noc(CSc3nc(-c4ccccc4)cc(=O)[nH]3)n2)cc1OC,2.31% (inactive)
15,COc1ccc2nc(C)cc(SCC(=O)OC(C)C)c2c1,-3.07% (inactive)
16,CC1=C(C#N)C(=O)N(C2CCS(=O)(=O)C2)C(=O)/C1=C\c1ccco1 (stereo not given),25.3% (active)
17,CCCCSc1nc(CCC)cc(=O)[nH]1,3.53% (inactive)
18,COc1ccccc1CNC(=O)CCS(=O)(=O)c1ccc2c(c1)CCCN2C(C)=O,15.2% (active)
19,COC(=O)Cc1ccc(NC(=S)NCCCO)cc1,13.5% (active)
20,O=C(NCc1ccco1)c1cccc(-c2nnc(-c3ccccc3)o2)c1,-0.42% (inactive)
21,Cc1ccccc1Nc1nc(N)nc(COC(=O)c2cccn2C)n1,2.68% (inactive)
22,COc1ccc(N2C(=O)C(Cl)=C(Nc3ccccc3OC)C2=O)cc1,3.86% (inactive)
23,Cc1cnc(C)c(N2CCC(C(=O)NCc3ccco3)CC2)n1,-3.63% (inactive)
24,O=C(O)C(Cl)Cl,2.18% (inactive)

row,Structure (SMILES),inhibition
1,COc1cc(/C=C2/CC/C(=C/c3ccc(O)c(OC)c3)C2=O)ccc1O,-0.98% (inactive)
2,CCCCn1c(-c2csc(C(C)C)c2)n[nH]c1=S,-1.43% (inactive)
3,CCOC(=O)c1nc(NCc2ccccc2C)c2ccccc2n1,-3.26% (inactive)
4,O=S1(=O)CCC(N=Cc2cc(Br)ccc2O)C1 (stereo not given),-0.36% (inactive)
5,O=C(Nc1ccccc1N1CCOCC1)c1ccc(Cl)c(S(=O)(=O)NCc2ccco2)c1,0.84% (inactive)
6,Cc1cccc(NC(=O)C2CCCN(S(=O)(=O)c3cccc4cccnc34)C2)c1 (stereo not given),1.23% (inactive)
7,O=C(O)COc1c(Cl)cc(/C=C2\NC(=O)NC2=O)cc1Br,3.85% (inactive)
8,CCCCCNC(=O)c1cc(S(=O)(=O)N2CCCC2)ccc1F,0.96% (inactive)
9,CCCS(=O)(=O)N1CCC(C(=O)NCCCOC(C)C)CC1,-1.86% (inactive)
10,Cc1ccc(/C=C2/NC(=O)N(c3ccccc3)C2=O)o1,-0.29% (inactive)
11,N#Cc1c(N2CCCC2)nc(N)c2c(N)nc(N3CCCC3)cc12,-6.67% (inactive)
12,C=CCOc1ccc(C2C(C(=O)c3ccco3)=C(O)C(=O)N2c2nnc(C)s2)cc1 (stereo not given),-3.01% (inactive)
13,O=C(NNS(=O)(=O)c1ccccc1)c1sccc1-n1cccc1,-3.8% (inactive)
14,CCCc1c(C)c(C#N)c2nc3ccccc3n2c1NCCCN1CCOCC1,11.7% (inactive)
15,Cc1cc(C)c(C#N)c(SCC(=O)c2cccs2)n1,3.22% (inactive)
16,Cc1cc(N2CCN(C(=O)c3ccco3)CC2)n2nc(-c3cccc(F)c3)cc2n1,-0.85% (inactive)
17,CN(C(=O)CC(=O)Nc1ccc(Cl)c(Cl)c1)c1ccccc1,0.26% (inactive)
18,CN(C)c1cc(Nc2cccc(O)c2)c([N+](=O)[O-])c2nonc12,-3.39% (inactive)
19,COc1ccccc1NC(=O)N1CCC(c2nnc(SCC(N)=O)n2C)CC1,5.75% (inactive)
20,CCn1ncc(/C=C2/SC(=S)NC2=O)c1C,11.3% (inactive)
21,CCCCCC(=O)c1c(C)[nH]c(C(=O)OCC)c1C,2.82% (inactive)
22,Cc1cc(/C=C2\SC(=S)NC2=O)c(C)[nH]1,13.5% (active)
23,Cc1ccccc1NC(=O)C(C)n1c2ccccc2c2nc(=O)cc(C)n21 (stereo not given),-3.29% (inactive)
24,CN(C)S(=O)(=O)c1cccc(NC(=O)/C=C/c2ccccc2[N+](=O)[O-])c1,6.53% (inactive)

row,Structure (SMILES),inhibition
1,Cc1nn(Cc2c(Cl)cccc2Cl)c(C)c1NC(=O)CCCn1nc([N+](=O)[O-])c(Cl)c1C,0.47% (inactive)
2,CCCNC(=O)c1ccc(Cn2cc(C(F)(F)F)ccc2=O)cc1,0.72% (inactive)
3,O=c1c2[nH]c3cccc(Cl)c3c2ncn1CCN1CCCCC1,0.41% (inactive)
4,COc1cccc(Nc2ccccc2C(=O)O)c1,-2.96% (inactive)
5,CC1=C(C/C(C)=C/c2ccccc2)/C(=C/CO)[C@H](O)[C@](C)(O)C12CC2,13.9% (active)
6,Cc1oc(/N=C/c2c(O)ccc3ccccc23)c(C#N)c1C,-4.74% (inactive)
7,CCC(=O)N1CCc2cc(Br)cc(S(=O)(=O)CCC(=O)N(CC)CC)c21,-2.77% (inactive)
8,CC(=O)c1cc(F)c(N2CCN(C(=O)COc3ccccc3F)CC2)cc1C,1.65% (inactive)
9,Cc1ccc(NC(=O)CN2C(=O)S/C(=C/c3ccc(-c4cccc(C(=O)O)c4)o3)C2=O)cc1,13.1% (active)
10,CC12CCC(c3nnc(SCc4ccc(Cl)cc4)nc31)C2(C)C (stereo not given),7.21% (inactive)
11,COc1ccc2c(c1)CCc1c(C(=O)N3CCCCCC3)noc1-2,0.33% (inactive)
12,O=C(NC(=S)NNC(=O)c1ccccc1O)c1cccnc1,12.9% (active)
13,Cc1cc(C)c(C(=O)COC(=O)c2cc([N+](=O)[O-])ccc2NCCO)cc1C,0.91% (inactive)
14,CCOc1ccc(CNC(=O)CCS(=O)(=O)Cc2ccc(C)cc2)cc1OC,2.73% (inactive)
15,COc1ccc(CN2C(=O)NC(=O)/C(=C/c3ccc([N+](=O)[O-])o3)C2=O)cc1,19.9% (active)
16,O=C(NCc1ccccc1Cl)c1ccc(-c2ccccc2)cc1,-4.31% (inactive)
17,Nc1c(C(=O)Nc2ccccc2)sc2nc3c(c(-c4ccco4)c12)CCC3,-1.21% (inactive)
18,CC1=NN(c2ccccc2)C(=O)/C1=C/c1c(O)n(-c2ccc(F)cc2)[nH]c1=O,7.97% (inactive)
19,Cc1ccc(-c2nc(C)sc2CC(=O)Nc2nnc(C)s2)cc1,-1.22% (inactive)
20,COc1cc2c(cc1NS(=O)(=O)N1CCCCC1)oc1ccccc12,14.6% (active)
21,Cc1oc2c(C)c(O)ccc2c(=O)c1-c1cnn(-c2ccccc2)c1,-1.79% (inactive)
22,CC(=O)N1CCC(=NNC(=O)CSc2cc(C)c(Br)cc2C)CC1,-1.13% (inactive)
23,COc1cc(/C=N/n2c(-c3n[nH]c4c3CCC4)n[nH]c2=S)cc(OC)c1O,0.14% (inactive)
24,Cc1sc2nc(SCc3nnc(-c4cccs4)o3)n(C3CCCC3)c(=O)c2c1C,-5.93% (inactive)

row,Structure (SMILES),inhibition
1,COc1ccc(NC(=O)c2ccccc2-c2ccccc2)c(C)c1,-1.21% (inactive)
2,CCN(CC)c1ccc(/C=N/N2CCN(Cc3cccc4ccccc34)CC2)c(O)c1,-0.67% (inactive)
3,Cc1nc(Nc2ccccc2)sc1C(=O)Nc1ccccc1,2.24% (inactive)
4,O=c1/c(=C/c2ccc(O)c([N+](=O)[O-])c2)sc2nc3ccccc3n12,8.42% (inactive)
5,CC(C)CC12CN3CCN(CC(C3)/C1=N/O)C2,0.59% (inactive)
6,O=[N+]([O-])c1ccc(N2CCN(CCO)CC2)c2ncccc12,-1.16% (inactive)
7,Cc1ccc(NC(=O)NCc2c(C)nn(C)c2C)cc1Cl,2.69% (inactive)
8,Cc1cc(C)nc(NN=C2CCCC2)n1,-4.71% (inactive)
9,O=S(=O)(Nc1nc(CN2CCOCC2)nc2sc3c(c12)CCCC3)c1cc(F)ccc1F,2.36% (inactive) and -0.91% (inactive)
10,O=c1c2ccccc2oc2ncccc12,3.79% (inactive)
11,O=C1CC(=O)N(c2cccc(F)c2)N1,8.59% (inactive)
12,CC12CC(NC(=O)N1c1ccc(C(=O)N3CCN(c4ccc(F)cc4)CC3)cc1)c1ccccc1O2 (stereo not given),-2.33% (inactive)
13,O=C(O)C(Cc1ccccc1)N1C(=O)/C(=C/c2cccs2)SC1=S (stereo not given),17.4% (active)
14,C#CCNC(=O)C1CCN(c2cc(C)nc(-c3ccccc3)n2)CC1,-1.53% (inactive)
15,CCN(CC)S(=O)(=O)c1ccc(N2CCOCC2)c(NC(=O)CC(C)(C)C)c1,11.6% (inactive)
16,Cn1c(SCC(=O)O)nnc1-c1ccc2ncccc2c1,-1.41% (inactive)
17,COc1ccc(Br)cc1S(=O)(=O)N1CCOCC1,-4.63% (inactive)
18,Cc1cc(N2CCN(S(=O)(=O)c3ccccc3)CC2)c2ccccc2n1,-2.32% (inactive)
19,CCOC(=O)C1=C(C)N(C)C(=O)NC1c1c(C)nn(-c2ccc(C)cc2)c1Cl (stereo not given),3.87% (inactive)
20,COc1ccc(-c2ccc(OC)c([C@H]3[C@H]4C=CC[C@@H](C)[C@@H]4C(=O)N3Cc3ccccc3)c2)cc1C,1.44% (inactive)
21,O=C(c1cccc(F)c1)N1CCN(Cc2c[nH]c3ccccc23)CC1,15% (active)
22,Cc1nc(NC(N)=S)sc1C(=O)Nc1ccccc1,14.8% (active)
23,CN(c1ccccc1)S(=O)(=O)c1ccc(NC(=S)NC(=O)c2ccccc2)cc1,0.7% (inactive)
